Bioassay records as filed in PubChem.
Rows were chosen to be rich in hits. Some 2.5% of all compounds tested hit in one or more screens of this group.
Cruzain noTriton: blocks cruzain activity in detergent-free assay; purified cruzain, Z-FR-AMC fluorescence, no detergent; AID 1476; hit rate 2.3% among 200,000; Potency, µM, for the others: max response, negative = inhibition, most hits filed as inhibitors;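 also: plate controls were enzyme without inhibitor for no effect and buffer without enzyme for full effect; nearly all actives have a fitted effect of over 40% in size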
Target sequence (P25779 123-467 limits assumed): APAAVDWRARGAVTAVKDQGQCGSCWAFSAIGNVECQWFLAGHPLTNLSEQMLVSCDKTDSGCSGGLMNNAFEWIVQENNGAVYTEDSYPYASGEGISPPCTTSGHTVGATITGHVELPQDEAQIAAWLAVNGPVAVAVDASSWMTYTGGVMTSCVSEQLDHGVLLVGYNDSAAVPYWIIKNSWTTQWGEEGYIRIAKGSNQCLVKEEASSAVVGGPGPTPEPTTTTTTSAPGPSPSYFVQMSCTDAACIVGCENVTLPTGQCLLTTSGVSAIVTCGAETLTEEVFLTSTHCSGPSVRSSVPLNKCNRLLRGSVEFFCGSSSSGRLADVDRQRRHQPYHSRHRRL
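Detergent-free condition (0.00005% Triton X-100) in acetate buffer pH 5.5 with DTT. 1.5 nM enzyme and compound were pre-mixed 15 min, then 2 uM Z-FR-AMC substrate added; reaction progress from fluorescence change between first and third reads (60 s).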
Cruzain Triton: inhibitors of Trypanosoma cruzi cruzain with detergent; Potency, µM, inactives show max response, negative = inhibition, actives largely listed as inhibitors; purified cruzain, Z-FR-AMC fluorescence, 0.01% Triton; hit rate 0.43% among 200,000; AID 1478; P25779;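 also: plate controls were neutral wells for no effect and buffer without enzyme for full effect; nearly all actives have a fitted effect of over 40% in size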
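Cysteine protease activity tested under reducing, mildly acidic conditions (100 mM sodium acetate pH 5.5, 5 mM DTT) plus 0.01% Triton X-100. Cruzain 1.5 nM; substrate Z-FR-AMC 2 uM; 15 min compound preincubation at room temperature.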
* = called active by the depositor. Calls follow the shape of the dose curve; as a rule, active = well fitted curve in the direction sought with a large enough effect; inconclusive = small, poorly fitted or top-dose-only effect, or another doubt; inactive = no such curve, though single readings can be large; an effect the other way counts as inactive or inconclusive. Potency is read from the fitted curve at half-maximal effect.

Results for CC1=C(C(=O)Nc2ccc(Cl)cc2)C(c2cccs2)n2nc(SCc3cccc(Cl)c3)nc2N1 (stereo unspecified) ?
Cruzain noTriton: 3.2µM*; Cruzain Triton: -1%

What do the screens show for `CCCCN(c1ccccc1)c1ncnc2c1cnn2-c1ccc(Cl)cc1`?
Cruzain noTriton: 11%; Cruzain Triton: 1%

What do the screens show for `Cc1cc2c(cc3c(SCc4ccccc4Cl)nnc(C)n32)o1`?
Cruzain noTriton: 5%; Cruzain Triton: -1%

What do the screens show for `COc1cc2c3cc1Oc1cc(ccc1O)C[C@@H]1c4c(cc(OC)c(O)c4Oc4ccc(cc4)C[C@H]3[N+](C)(C)CC2)CC[N+]1(C)C`?
Cruzain noTriton: 16%; Cruzain Triton: 1%

Results for O=[N+]([O-])c1ccc(Nc2nc3ccccc3s2)cc1 ?
Cruzain noTriton: 4µM*; Cruzain Triton: 3.5µM*

What do the screens show for `O=C(Cn1c(=O)sc2ccccc21)Nc1ccc(S(=O)(=O)N2CCCCC2)cc1`?
Cruzain noTriton: 32µM*; Cruzain Triton: -5%

What do the screens show for `COc1cccc(C(=O)Nc2ccc(-n3nncc3-c3ccccc3)cc2)c1`?
Cruzain noTriton: -5%; Cruzain Triton: 2%

Results for CC(C)c1ccc(C2C(C#N)=C(N)N3C(=C2C#N)Sc2ccccc23)cc1 (stereo unspecified) ?
Cruzain noTriton: 7.9µM*; Cruzain Triton: -14%

Results for CCNc1nc(NC(C)(C)C)nc(N2CCCC2)n1 ?
Cruzain noTriton: -14%; Cruzain Triton: 0%

What do the screens show for `C=CCn1c(SCC(=O)Nc2ccccc2OC)nnc1-c1ccco1`?
Cruzain noTriton: -9%; Cruzain Triton: 1%

How did Cc1ccc(C)c(/C(=N\N=C(N)N)C2CC2)c1 do in these assays?
Cruzain noTriton: -12%; Cruzain Triton: 0%

Results for CCN(Cc1ccccc1)C(=O)Cn1c(=O)n(-c2ccc(C)c(C)c2)c(=O)c2c(C)c(C)sc21 ?
Cruzain noTriton: -4%; Cruzain Triton: -5%

Results for Cc1c(CC(=O)NCCc2ccccc2F)c(=O)oc2c(C)c3occ(C(C)(C)C)c3cc12 ?
Cruzain noTriton: 2%; Cruzain Triton: -2%

Results for Cc1cc([N+](=O)[O-])ccc1-c1ccc(C2Nc3ccccc3C(=O)N2O)o1 (stereo unspecified) ?
Cruzain noTriton: 20µM*; Cruzain Triton: -5%

Results for CCc1cccc(C)c1NC(=O)CCS(=O)(=O)c1ccc2c(c1)oc(=O)n2C ?
Cruzain noTriton: -19%; Cruzain Triton: -1%

What do the screens show for `N#CC1(Cc2ccccc2)c2ccccc2C=CN1C(=O)c1ccccc1` (stereo unspecified)?
Cruzain noTriton: -27%; Cruzain Triton: -5%

What do the screens show for `CCc1ccc(C(=O)COC(=O)C(Cc2ccccc2)NC(=O)C2CCC(C)CC2)cc1` (stereo unspecified)?
Cruzain noTriton: -15%; Cruzain Triton: 7%

How did COc1ccc(Cn2c(CCC(=O)Nc3ccc(C)cc3C)nc3cccnc32)cc1 do in these assays?
Cruzain noTriton: 19%; Cruzain Triton: 1%

What do the screens show for `O=C(Nc1nc(C2C3CC4CC(C3)CC2C4)cs1)c1cc2cc([N+](=O)[O-])ccc2oc1=O` (stereo unspecified)?
Cruzain noTriton: 25µM*; Cruzain Triton: -2%

Results for NS(=O)(=O)c1ccc(NS(=O)(=O)c2ccc(NC(=O)c3ccc(-c4ccccc4)cc3)cc2)cc1 ?
Cruzain noTriton: 13µM*; Cruzain Triton: -25%

Results for O=C(CSc1cn(CC(=O)N2CCCC2)c2ccccc12)Nc1cc(C(F)(F)F)ccc1Cl ?
Cruzain noTriton: inconclusive; Cruzain Triton: -6%

Results for Cc1ccc(-n2ncc3c(N(C)Cc4ccccc4)ncnc32)cc1 ?
Cruzain noTriton: -4%; Cruzain Triton: 1%

What do the screens show for `CC(CCc1ccccc1)NC(=O)c1ccc(C(=O)NC(C)CCc2ccccc2)cc1` (stereo unspecified)?
Cruzain noTriton: 25µM*; Cruzain Triton: 1%

What do the screens show for `Cc1ccc(S(=O)(=O)N=Nc2c(O)[nH]c3cc(O)c(C(=O)O)cc23)cc1`?
Cruzain noTriton: -8%; Cruzain Triton: 2%

Results for COc1cc2cc(CNc3ccc(C)cc3)c(=O)n(CC(=O)Nc3ccc(F)cc3F)c2cc1OC ?
Cruzain noTriton: 11%; Cruzain Triton: -3%

How did COc1ccc(NCc2cc3cc4c(cc3n(CC(=O)Nc3ccc(C)c(C)c3)c2=O)OCO4)cc1 do in these assays?
Cruzain noTriton: 16µM*; Cruzain Triton: -3%

How did COc1cccc(CN2C(=O)C3(SCC(=O)N3c3ccc(C(C)C)cc3)c3ccccc32)c1 (stereo unspecified) do in these assays?
Cruzain noTriton: inconclusive; Cruzain Triton: -6%

What do the screens show for `COc1cccc(NC(=O)Cn2c(=O)n(CCc3ccccc3)c(=O)c3c4c(sc32)CN(C(C)=O)CC4)c1`?
Cruzain noTriton: inconclusive; Cruzain Triton: -5%

Results for O=S(=O)(NCCc1csc2nc(-c3ccc(F)cc3)nn12)c1ccc(Oc2ccccc2)cc1 ?
Cruzain noTriton: -11%; Cruzain Triton: -1%

Results for N#Cc1nc(-c2cccc3ccccc23)oc1NCCN1CCCCC1 ?
Cruzain noTriton: -8%; Cruzain Triton: 28µM*

Results for O=C(N/N=C/C=C\c1ccccc1[N+](=O)[O-])c1cc(-c2ccc3ccccc3c2)n[nH]1 ?
Cruzain noTriton: 7.9µM*; Cruzain Triton: -13%

Results for CC1CCN(c2[nH]c(=S)c(C#N)c3c2CCCC3)CC1 ?
Cruzain noTriton: -21%; Cruzain Triton: 3%

Results for COc1ccc(CNc2nc3c(c(=O)n(C)c(=O)n3C)n2Cc2ccccc2Cl)cc1 ?
Cruzain noTriton: -13%; Cruzain Triton: -2%

How did O=C(Nc1ccccc1F)c1ccc(CNS(=O)(=O)c2cccc(C(F)(F)F)c2)cc1 do in these assays?
Cruzain noTriton: inconclusive; Cruzain Triton: 3%

Results for COc1ccc(S(=O)(=O)c2cnc(SCC(=O)Nc3cc(F)ccc3C)[nH]c2=O)cc1Cl ?
Cruzain noTriton: 30%; Cruzain Triton: -23%

How did CC1=C(C(=O)Nc2ccccc2C)C(c2cccs2)n2nc(SCc3ccccc3)nc2N1 (stereo unspecified) do in these assays?
Cruzain noTriton: 25µM*; Cruzain Triton: -1%

Results for N#Cc1c(N)nc(SCC(=O)C23CC4CC(CC(C4)C2)C3)c(C#N)c1-c1ccc(Cl)cc1 ?
Cruzain noTriton: 4µM*; Cruzain Triton: 3%

Results for OCc1ccncc1.OCc1ccncc1.[Cl][Pt]([Cl])([Cl])[Cl] ?
Cruzain noTriton: 4%; Cruzain Triton: 1%

What do the screens show for `CCCSc1nc2c(cnn2-c2ccc(F)cc2)c(=O)[nH]1`?
Cruzain noTriton: 0%; Cruzain Triton: -6%

How did CN(C)c1ccc(NC(=O)/C=C/c2ccccc2Cl)cc1 do in these assays?
Cruzain noTriton: -15%; Cruzain Triton: -4%

Results for COC(=O)c1cc(NC(=O)c2cc3sccc3n2Cc2ccc(Cl)cc2)cc(C(=O)OC)c1 ?
Cruzain noTriton: 7.9µM*; Cruzain Triton: 0%

How did COc1ccc(-c2nn(-c3ccccc3)cc2/C=N/NC(=O)c2ccc(Br)o2)cc1 do in these assays?
Cruzain noTriton: 25µM*; Cruzain Triton: 0%

How did CCOc1ccc(Nc2sc(C(=O)c3cccc(OC)c3)c(N)c2S(=O)(=O)c2ccccc2)cc1 do in these assays?
Cruzain noTriton: 13µM*; Cruzain Triton: -2%

How did CSc1ccc(/C=C/C(=O)c2ccc(NC(C)=O)cc2)cc1 do in these assays?
Cruzain noTriton: inconclusive; Cruzain Triton: -14%
